The values that follow come from paper PMC7826789 (International Journal of Molecular Sciences, 2021).

Test systems include ANKK1; AURKA; AURKB; AURKC; AXL; BLK; BMPR1A; BMPR1B; BMPR2; BMX; BRAF(V600E); BRAF; BRSK1.
Settings in all cases: Compound Concentration (nM):1000
Another experiment has as its system T1, AMPK-alpha1.
T1 construct: gene PRKAA1

A further experiment relates to T2, AMPK-alpha2.
T2 construct: gene PRKAA2

Another experiment relates to T3, ARK5.
T3 construct: gene NUAK1

The test system of another experiment is T4, ASK1.
T4 construct: gene MAP3K5

The test system of a further experiment is T5, ASK2.
T5 construct: gene MAP3K6

The next experiment relates to T6, BIKE.
T6 construct: gene BMP2K

The next experiment deals with T7, BRK.
T7 construct: gene PTK6
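Note: KINOMEscan scanMAX binding as percent activity remaining versus control; lower means stronger binding.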

With `C[C@@H](Oc1cc(-n2cnc3ccc(OC4CCN(C)CC4)cc32)sc1C(N)=O)c1ccccc1Cl` [GSK579289A], the “Percent Control” value in the experiment with AMPK-alpha1 is 45%; in the experiment on AMPK-alpha2, 100%; with ANKK1 it was 63%; in the experiment on ARK5 it was 19%; in the experiment with ASK1, 99%; with ASK2 it was 66%. The “Percent Control” value in the experiment on AURKA was determined as 76%; with AURKB, 94%; in the experiment with AURKC, 65%; in the experiment with AXL, 67%; with BIKE, 19%; in the experiment on BLK, 94%. The “Percent Control” value in the experiment with BMPR1A amounted to 72%; with BMPR1B, 67%; in the experiment on BMPR2 it was 78%; with BMX, 98%; in the experiment on BRAF(V600E) it was 82%; with BRAF it was 95%. The “Percent Control” value was found to be 77% with BRK and 64% in the experiment with BRSK1.

As for `CCn1c(-c2nonc2N)nc2c(C#CC(C)(C)O)nc(OCCNC)cc21.Cl` [GSK949675], the “Percent Control” value was 100% in the experiment on AMPK-alpha1; 100% in the experiment with AMPK-alpha2; 100% in the experiment on ANKK1; 100% in the experiment with ARK5; 95% with ASK1; 100% in the experiment on ASK2. In addition, the “Percent Control” value in the experiment on AURKA worked out at 90%; in the experiment on AURKB, 100%; in the experiment on AURKC, 100%; with AXL, 100%; in the experiment on BIKE, 75%; in the experiment on BLK, 96%. Further, the “Percent Control” value in the experiment with BMPR1A is given as 89%; in the experiment on BMPR1B, 89%; in the experiment on BMPR2 it was 100%; in the experiment with BMX it was 100%; in the experiment on BRAF(V600E), 100%; in the experiment on BRAF, 100%. In addition, the “Percent Control” value in the experiment with BRK and with BRSK1 was 100% in each case.

On to `COc1cccc(-n2ncc3c(N/N=C/c4ccncc4)ncnc32)c1` [GW784752X], for which the “Percent Control” value in the experiment with AMPK-alpha1 was 100%; in the experiment on AMPK-alpha2, 86%; in the experiment on ANKK1, 79%; in the experiment on ARK5 it was 96%; in the experiment on ASK1 it was 100%; with ASK2, 62%. The “Percent Control” value came out at 69% with AURKA; 89% with AURKB; 94% with AURKC; 100% in the experiment on AXL; 66% in the experiment with BIKE; 45% with BLK. Also, the “Percent Control” value with BMPR1A is reported as 51%; in the experiment on BMPR1B, 0.1%; in the experiment on BMPR2 it was 86%; in the experiment on BMX it was 100%; with BRAF(V600E), 3.2%; with BRAF, 6.5%. For the same molecule, the “Percent Control” value in the experiment on BRK is 100%; in the experiment on BRSK1, 18%.

In the case of `CN(C)CCNC(=O)Nc1ccc(N(C)c2ccnc(Nc3ccc(CS(C)(=O)=O)cc3)n2)cc1.Cl` [GW830900A], the “Percent Control” value in the experiment with AMPK-alpha1 is 87%; in the experiment on AMPK-alpha2 it was 74%; with ANKK1, 88%; in the experiment on ARK5 it was 48%; with ASK1 it was 100%; in the experiment on ASK2, 80%. The “Percent Control” value with AURKA is on record as 8.8%; in the experiment with AURKB, 4.4%; with AURKC it was 4.5%; with AXL, 58%; in the experiment with BIKE, 5.1%; in the experiment on BLK, 93%. Also, the “Percent Control” value in the experiment with BMPR1A worked out at 100%; in the experiment on BMPR1B, 52%; in the experiment with BMPR2, 100%; in the experiment with BMX, 98%; in the experiment with BRAF(V600E) it was 100%; in the experiment with BRAF it was 100%. Also, the entries for the “Percent Control” value in the experiment with BRK and with BRSK1 were 96% and 90%, respectively.

For `NS(=O)(=O)c1ccc(Nc2ncc(-c3ccccc3)o2)cc1` [GW572399X], the “Percent Control” value in the experiment with AMPK-alpha1 was 100%; in the experiment on AMPK-alpha2 it was 95%; with ANKK1 it was 82%; in the experiment on ARK5, 100%; in the experiment on ASK1 it was 100%; in the experiment with ASK2 it was 77%. Further, the “Percent Control” value was 100% in the experiment on AURKA; 43% with AURKB; 100% in the experiment on AURKC; 100% with AXL; 100% in the experiment with BIKE; 89% in the experiment on BLK. In addition, the “Percent Control” value in the experiment with BMPR1A is reported as 100%; with BMPR1B, 83%; in the experiment on BMPR2, 100%; with BMX it was 100%; in the experiment with BRAF(V600E) it was 80%; in the experiment on BRAF, 95%. The “Percent Control” value in the experiment with BRK and in the experiment with BRSK1 was 100% each time.

Regarding `O=C(Nc1n[nH]c2nc(-c3ccc(O)cc3)c(Br)cc12)C1CC1` [SB-725317], the “Percent Control” value in the experiment on AMPK-alpha1, in the experiment with AMPK-alpha2, with ANKK1, with ARK5, with ASK1 and with ASK2 was 100% each time. Further, the “Percent Control” value in the experiment on AURKA is listed as 100%; with AURKB, 91%; in the experiment on AURKC, 59%; in the experiment with AXL, 100%; in the experiment on BIKE it was 63%; in the experiment on BLK, 92%. The “Percent Control” value worked out at 98% in the experiment with BMPR1A; 69% in the experiment with BMPR1B; 100% in the experiment with BMPR2; 100% in the experiment with BMX; 5.3% with BRAF(V600E); 17% with BRAF. The “Percent Control” value in the experiment with BRK is listed as 100%; in the experiment on BRSK1, 46%.

In the case of `CCc1ccc(Oc2nccc(-c3c(-c4ccc(F)cc4)ncn3C3CCNCC3)n2)cc1` [SB-242719], the “Percent Control” value is 100% with AMPK-alpha1; 99% in the experiment on AMPK-alpha2; 83% in the experiment with ANKK1; 100% in the experiment on ARK5; 84% in the experiment on ASK1; 66% in the experiment with ASK2. Besides, the “Percent Control” value in the experiment on AURKA stood at 81%; in the experiment on AURKB, 100%; in the experiment with AURKC, 98%; with AXL, 100%; in the experiment with BIKE, 100%; with BLK it was 82%. Moreover, the “Percent Control” value in the experiment on BMPR1A is 87%; with BMPR1B it was 88%; with BMPR2 it was 82%; with BMX it was 100%; with BRAF(V600E) it was 100%; in the experiment on BRAF it was 100%. For the same molecule, the “Percent Control” value in the experiment with BRK and with BRSK1 was 94% in each case.

Consider `Cc1cc(O)cc(C)c1/C=C/c1cncc(C(N)=O)c1` [GW435821X], for which the “Percent Control” value in the experiment on AMPK-alpha1 is 100%; with AMPK-alpha2, 83%; with ANKK1, 85%; with ARK5, 100%; in the experiment with ASK1, 100%; with ASK2, 79%. Further, the “Percent Control” value in the experiment on AURKA amounted to 85%; in the experiment with AURKB, 100%; in the experiment with AURKC it was 100%; with AXL, 100%; in the experiment with BIKE it was 100%; with BLK, 59%. In addition, the “Percent Control” value was determined as 64% with BMPR1A; 4.4% in the experiment with BMPR1B; 100% in the experiment on BMPR2; 100% with BMX; 12% in the experiment with BRAF(V600E); 23% with BRAF. Moreover, the “Percent Control” value with BRK is listed as 58%; in the experiment on BRSK1 it was 94%.

On to `CC1=C(C(=O)Nc2ccc3[nH]ncc3c2)C(c2ccc3ccccc3c2)CC(=O)N1` (centres unmarked) [GSK270822A], for which the “Percent Control” value with AMPK-alpha1 was 76%; in the experiment on AMPK-alpha2, 81%; in the experiment with ANKK1, 100%; in the experiment with ARK5, 81%; in the experiment with ASK1, 98%; in the experiment with ASK2, 84%. Moreover, the “Percent Control” value with AURKA came out at 39%; in the experiment on AURKB, 49%; in the experiment with AURKC, 62%; in the experiment with AXL, 91%; in the experiment with BIKE it was 100%; with BLK, 35%. Moreover, the “Percent Control” value is 100% in the experiment on BMPR1A; 43% in the experiment on BMPR1B; 75% in the experiment with BMPR2; 78% in the experiment on BMX; 80% in the experiment on BRAF(V600E); 100% in the experiment on BRAF. Moreover, the “Percent Control” value in the experiment with BRK came out at 80%; in the experiment on BRSK1, 100%.

Regarding `COc1cc2ncn(-c3cc(O[C@H](C)c4ccccc4Cl)c(C(N)=O)s3)c2cc1OC` [GSK237701A], the “Percent Control” value with AMPK-alpha1 is 54%; in the experiment on AMPK-alpha2, 100%; in the experiment on ANKK1, 100%; in the experiment on ARK5, 29%; in the experiment on ASK1, 100%; in the experiment on ASK2, 97%. Besides, the “Percent Control” value in the experiment with AURKA stood at 87%; with AURKB, 38%; in the experiment with AURKC it was 74%; in the experiment on AXL, 50%; in the experiment with BIKE it was 1.4%; with BLK, 68%. The “Percent Control” value was found to be 100% in the experiment on BMPR1A; 88% in the experiment with BMPR1B; 72% in the experiment on BMPR2; 75% with BMX; 75% in the experiment on BRAF(V600E); 100% with BRAF. For the same molecule, the “Percent Control” value in the experiment on BRK turned out to be 100%; with BRSK1, 76%.
